Screens: PubChem, several laboratories
ROCK2 blocker – inhibitors of human ROCK2 kinase, primary screen, biochemical, high-throughput, luminescence. Rho-associated protein kinase 2 (Homo sapiens), O75116. purified ROCK2, Kinase-Glo ATP depletion luminescence. inhibition, % at 6 µM. actives 0.35% (n = 60,000). AID 604, 2007;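 active = inhibition above the screen-wide mean inhibition plus 3 SD, cut at about 18% in these data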
FXIa mix inh – FXIa protease inhibitors in compound pools, primary screen, biochemical, 10-compound mixtures. AID 680, 2007. Coagulation factor XI (Homo sapiens), P03951. actives 0.19% (n = 62,000). inhibition, % at 5 µM. purified FXIa, fluorogenic substrate, pooled mixtures;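 note: each value is inhibition by a whole ten-compound pool holding the compound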
Target sequence (P03951 19-387 limits assumed): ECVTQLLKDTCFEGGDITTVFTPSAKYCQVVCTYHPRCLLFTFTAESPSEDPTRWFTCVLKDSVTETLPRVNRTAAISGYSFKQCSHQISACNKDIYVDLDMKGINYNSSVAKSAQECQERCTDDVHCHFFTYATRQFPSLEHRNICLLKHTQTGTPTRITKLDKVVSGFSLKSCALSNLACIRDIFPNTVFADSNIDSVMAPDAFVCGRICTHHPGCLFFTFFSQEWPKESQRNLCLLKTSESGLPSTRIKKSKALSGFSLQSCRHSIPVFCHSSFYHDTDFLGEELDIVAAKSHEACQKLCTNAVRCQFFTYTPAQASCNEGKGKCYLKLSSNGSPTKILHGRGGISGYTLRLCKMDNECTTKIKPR
Target sequence (P03951 388-625 limits assumed): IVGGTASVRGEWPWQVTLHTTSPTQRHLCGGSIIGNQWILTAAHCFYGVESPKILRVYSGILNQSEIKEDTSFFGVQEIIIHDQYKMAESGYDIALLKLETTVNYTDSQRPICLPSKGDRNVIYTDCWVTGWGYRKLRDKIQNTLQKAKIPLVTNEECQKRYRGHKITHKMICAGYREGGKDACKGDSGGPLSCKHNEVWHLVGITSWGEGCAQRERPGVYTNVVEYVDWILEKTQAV
FXIIa mix inh – human factor XIIa inhibitors, primary screen, biochemical, pooled compound mixtures, fluorogenic substrate; Coagulation factor XII (Homo sapiens), P00748; purified FXIIa; actives 0.2% (n = 62,000); inhibition, % at 5 µM; AID 684, 2007
PKA inh – inhibitors of human PKA kinase activity, primary screen, biochemical, ATP-depletion luminescence, Kemptide substrate | actives 0.1% (n = 65,000) | PKA Kemptide phosphorylation, Kinase-Glo ATP luminescence | cAMP-dependent protein kinase catalytic subunit alpha (Homo sapiens), P17612 | AID 524, 2006 | inhibition, % at 6 µM;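 active = inhibition above the screen-wide mean inhibition plus 3 SD, cut at about 21% in these data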
Hits are given with their value; . = inactive; / = not tested or not shown. In the library only some 0.54% were active in any assay of this set; here they are far more common. Cut-off read from the data, not from the text of the source, unless noted: active = inhibition above about 20% (passing the limit was not always enough); inactive = the rest.

SMILES	ROCK2 blocker	FXIa mix inh	FXIIa mix inh	PKA inh
Cc1ccc(S(=O)(=O)NCCc2ccncc2)cc1	.	.	.	.
COc1ccc(CNC(=O)C2CCCN2S(=O)(=O)c2ccccc2)cc1 (configuration not stated)	.	.	.	.
O=C1c2ccccc2C(=O)N1c1nc(-c2cccs2)cs1	.	.	20.3	.
c1coc(CNc2ncnc3sc4c(c23)CCCCC4)c1	18.5	.	.	.
CC(C)CCN1CC(C(=O)N2CCN(c3ccc(F)cc3)CC2)CC1=O (configuration not stated)	128.6	.	.	.
CC(C1CC1)N(C(=O)NC1CCS(=O)(=O)C1)c1ccccc1 (configuration not stated)	.	.	.	.
CCOc1ccccc1N(CC(=O)O)S(=O)(=O)c1ccccc1	.	40.3	.	.
CCCNC(=O)CC(NS(=O)(=O)c1ccc(Cl)cc1)c1ccco1 (configuration not stated)	.	.	.	.
Cc1nn(Cc2ccccc2Cl)c(C)c1C(=O)N1CCN(c2ccccc2)CC1	.	.	.	.
O=C(COc1ccccc1Cl)OCC(=O)N1CCN(S(=O)(=O)c2ccccc2)CC1	.	.	.	.
O=C1CCC(=O)c2oc3ccccc3c2N1	.	.	21.0	.
O=C(OCC#CCSc1nc2ccccc2s1)c1ccco1	.	.	.	.
COc1ccc(CNc2ccc3cn[nH]c3c2)c(OC)c1OC	/	.	.	/
Cc1nc2c(c(=O)n1CC1CCCO1)c1nc3ccccc3nc1n2CCC(C)C (configuration not stated)	.	/	/	.
CCCc1cc(=O)oc2cc(C)cc(OC(=O)c3ccco3)c12	.	33.5	.	.
O=C(CSc1n[nH]c(-c2ccncc2)n1)NCCc1ccccc1	.	.	.	.
CCCn1c(NC(=O)c2ccccc2)nc2ccccc21	.	.	.	.
CC(=O)Nc1nc(-c2cccs2)cs1	.	.	.	.
CC1Oc2ccccc2N(CC(=O)Nc2ccc3c(c2)OCO3)C1=O (configuration not stated)	.	.	.	.
c1coc(CNc2ncnc3nc[nH]c23)c1	25.2	.	.	.
CCOc1ccc2[nH]c(=O)c(CN(Cc3cccs3)Cc3nnnn3C(C)(C)C)cc2c1	.	.	.	.
Cc1noc(NS(=O)(=O)c2ccc(NC(=O)CSc3nc4ccccc4s3)cc2)c1C	.	52	.	.
O=C(OCn1nnc2ccccc2c1=O)C1=COCCO1	.	.	.	.
COC(=O)c1[nH]c2cc(C)ccc2c1NC(=O)CN1CCN(C(=O)c2ccco2)CC1	.	.	.	.
C=CCn1c(SCc2nc3ccccc3c(=O)[nH]2)nnc1-c1cc2cc(Cl)ccc2o1	.	.	.	.
SMILES	ROCK2 blocker	FXIa mix inh	FXIIa mix inh	PKA inh
O=C(c1ccco1)N1CCN=C1SCc1c(F)cccc1Cl	.	29	.	.
N=c1oc2ccccc2cc1-c1nc2ccccc2c(=O)[nH]1	.	.	35	.
O=C1CC(N2CCC(O)(c3ccc(Cl)cc3)CC2)C(=O)N1 (configuration not stated)	.	.	.	.
O=C(/N=C1\NC(=O)C(F)(C(F)(F)F)S1)NC1CCCCC1 (configuration not stated)	.	24	.	.
CC1Oc2ccccc2N(CC(=O)Nc2ccc3c(c2)OCCO3)C1=O (configuration not stated)	.	20.5	.	.
N#C/C(C(=O)NCc1ccco1)=C1/SC(Cc2ccc(F)cc2)C(=O)N1c1ccccc1 (configuration not stated)	.	26	.	.
COc1cc2c(cc1OC)C(c1cc(OC)c(OC)c(OC)c1)NCC2 (configuration not stated)	.	.	.	.
O=C1CC(C(=O)N2CCN(c3ccc(F)cc3)CC2)CN1CCc1ccccc1 (configuration not stated)	.	.	.	.
O=C(Nc1ccc(N2CCOCC2)cc1)Nc1ccc2nc(-c3ccco3)c(-c3ccco3)nc2c1	42.0	.	.	.
c1nc(NC2CCCCC2)c2[nH]cnc2n1	34.3	/	/	39.1
CN(C)C(CNC(=O)NC1CCCCC1)c1cccnc1 (configuration not stated)	.	.	.	.
Cc1cccc(-n2c(Cc3cc(=O)[nH]c(=O)[nH]3)nnc2SCC(=O)N2CCCCC2)c1	.	21	.	.
CCOC(=O)N1CCN(C(=O)CC(=O)Nc2ccc3nc4n(c(=O)c3c2)CCCCC4)CC1	.	.	47	.
CCOc1cc2c(cc1OCC)C(c1ccc(O)c(OC)c1)NCC2 (configuration not stated)	.	.	.	.
CN(CCNC(=O)c1cccc(N2CCCC2=O)c1)Cc1ccccc1	.	.	24	.
N#Cc1ccccc1NC(=O)CSc1nccn1CCc1ccccc1	.	.	.	.
N#Cc1c(/N=C/c2ccco2)sc2c1CCCCC2	24.6	.	.	.
CCn1cc(C(=O)OCC(=O)Nc2ccc(S(=O)(=O)N3CCCC3)cc2)c(=O)c2ccc(C)nc21	.	.	.	.
Cc1ccc2c(c1)c1c3n2CCN(C(=O)Cn2c(-c4ccccc4)noc2=O)C3CCC1 (configuration not stated)	21.2	.	.	.
CCOc1ccccc1N(CC(=O)OC)S(=O)(=O)c1ccccc1	.	.	.	.
COc1ccc(CCC(=O)Nc2nc3c(s2)CN(C)CC3)cc1OC	109	.	.	.
c1ccc(OCCCc2nc(-c3ccncc3)no2)cc1	18	.	.	.
Cc1ccc(S(=O)(=O)NCCCOC(=O)Nc2ccncc2)cc1	23.3	.	.	.
O=C1CC(N2CCN(c3ccc(Cl)c(Cl)c3)CC2)C(=O)N1 (configuration not stated)	.	.	53	.
O=S(=O)(c1cnc[nH]1)N1CCc2ccccc21	.	.	.	.
SMILES	ROCK2 blocker	FXIa mix inh	FXIIa mix inh	PKA inh
Cc1ccc(NC(=O)COC(=O)c2ccc3c(c2)NC(=O)C2CCCN32)cc1C (configuration not stated)	.	.	.	.
Cc1cccc(NC(=O)CSc2n[nH]c(-c3ccncc3)n2)c1	.	.	.	21
CCC1S/C(=C(\C#N)C(=O)NCc2ccco2)N(c2ccc(F)cc2)C1=O (configuration not stated)	.	.	.	.
CCc1nc(N)c(C#N)c(-c2ccccc2OC)c1C	.	.	.	.
CCCc1[nH]nc2c1C1(CCOC1C)C(C#N)=C(N)O2 (configuration not stated)	.	.	.	.
O=S(=O)(Nc1ccc2nc(-c3ccc(Br)o3)[nH]c2c1)c1ccccc1	.	.	27.9	.
Cc1ccc(C(=O)c2cc(C)sc2NC(=O)CN2CCN(C(=O)c3ccco3)CC2)cc1	.	.	21	.
COc1ccc(C(=O)N2CCCC(c3nc(-c4ccc(OC)c(OC)c4)no3)C2)c(OC)c1 (configuration not stated)	.	.	.	.
O=C(c1ccc2nc(-c3ccco3)c(-c3ccco3)nc2c1)N1CCN(c2ccccc2)CC1	.	.	.	.
CCN1CCN(C(c2cccs2)C(C)NC(=O)C(C)C)CC1 (configuration not stated)	.	.	.	.
CN(C)S(=O)(=O)c1cccc(COC(=O)C2=COCCO2)c1	.	.	21	.
